# Experimental data from the antibiotic and cytotoxicity screens of Wong et al. (2023).
# The whole screen tested about 39,000 compounds, of which about 3,300 (8.5%) were called active. The sample as a whole holds a higher share of actives than the screen did.
# Tested on: HepG2
# Experiment: cytotoxicity call (relative viability < 0.9)
# Conditions: 10 µM
row,Compound,cytotoxicity call
1,Cc1nc[nH]c1CCN,inactive
2,COC(=O)[C@H]1[C@H](CO)[C@H]2Cn3c(cccc3=O)[C@@H]1N2C(=O)C1CC1,inactive
3,C/C=C(/C)C(=O)O[C@H]1CC[C@@]2(C)[C@@H]3CC[C@H]4[C@]5(O)C[C@H](O)[C@@]6(O)[C@@H](CN7C[C@@H](C)CC[C@H]7[C@@]6(C)O)[C@]5(O)C[C@@]42O[C@@]13O,inactive
4,CC12CCC3C(CCC4CC(O)CCC43C)C1CCC2=O (stereo unspecified),inactive
5,CNC(=O)Oc1ccc2c(c1)[C@]1(C)CCN(C)[C@@H]1N2C.CNC(=O)Oc1ccc2c(c1)[C@]1(C)CCN(C)[C@@H]1N2C.O=S(=O)(O)O,inactive
6,OCc1ccc2c(c1)OCO2,inactive
7,CNCC(O)c1ccc(O)cc1.CNCC(O)c1ccc(O)cc1.O=C(O)C(O)C(O)C(=O)O (stereo unspecified),inactive
8,NC[C@@H](CC(=O)O)c1ccc(Cl)cc1,inactive
9,NC[C@@H](O)c1ccc(Br)cc1,inactive
10,CC[C@@H](CN)c1ccccc1,inactive
11,NCCc1ccncc1,inactive
12,O=C1COC2(CNC2)CN1,inactive
13,c1cnc(N[C@@H]2CO[C@@]3(CCNC3)C2)cn1,inactive
14,O=C(O)C[C@H]1CC[C@@H]2NC[C@H](O)COC[C@H]2O1,inactive
15,NC(Cc1ccccc1)Cc1ccccc1,inactive
16,CC(C)(C)[C@]1(O)C[C@@H]2OC(=O)C[C@@]23C(=O)O[C@@H]2OC(=O)[C@H](O)[C@]213,inactive
17,Cc1nc(N2CCN(C)CC2)ccc1N,inactive
18,O=[N+]([O-])c1ccc(N(CCO)CCO)c2c1no[n+]2[O-],active
19,Cn1ccnc1N1CCNCC1,inactive
20,Cc1cc([C@@H](C#N)c2ccc(Cl)cc2)c(Cl)cc1NC(=O)c1cc(I)cc(I)c1O,inactive
21,CC(=O)O[C@@]12CO[C@@H]1C[C@H](O)[C@@]1(C)C(=O)[C@H](O)C3=C(C)[C@@H](OC(=O)[C@H](O)[C@@H](NC(=O)c4ccccc4)c4ccccc4)C[C@](O)([C@@H](OC(=O)c4ccccc4)[C@H]21)C3(C)C,active
22,CC[C@@H](C)C(=O)O[C@H]1[C@H](O)[C@H]2[C@@H](CN3C[C@@H](C)CC[C@@H]3[C@@]2(C)O)[C@H]2C[C@]34O[C@]5(O)[C@@H](OC(=O)[C@@](C)(O)[C@@H](C)O)CC[C@@]3(C)[C@@H]5[C@@H](OC(C)=O)[C@@H](OC(C)=O)[C@@H]4[C@@]21O,active
23,O=c1[n-]c(=O)n(Cl)c(=O)n1Cl.[Na+],inactive

row,Compound,cytotoxicity call
1,O=C(NCNC(=O)N[C@H]1C(=O)NC(=O)N1CO)N[C@H]1C(=O)NC(=O)N1CO,inactive
2,Cc1o[nH]c(=O)c1C[C@H](N)C(=O)O,inactive
3,COP(=S)(OC)Oc1ccc([N+](=O)[O-])cc1,inactive
4,CNCC(=O)c1ccc(O)c(O)c1.Cl,inactive
5,Br.COC(=O)C1=CCCN(C)C1,active
6,C[C@@H](N)Cc1cccc(O)c1,inactive
7,C[N+](C)(C)CCCl,inactive
8,CC(=C1C(=O)NC(=O)NC1=O)c1ccc(N)cc1,inactive
9,OCc1ccco1,inactive
10,CNc1ccccc1C(=O)O,inactive
11,CC(C)NC(=O)[C@H]1CCS(=O)(=O)[C@H]2CNC[C@@H]12,inactive
12,Cc1noc(C)c1C(=O)N1C[C@@H]2CCN[C@@H]2C1,inactive
13,Cc1csc(CCN)n1,inactive
14,N#C[C@@]12[C@H]3CC=C[C@@H]1N2CC3 (stereo partly specified),inactive
15,Cc1nnc([C@H]2CCCNC2)o1,inactive
16,CS(=O)(=O)c1ccc(C(=O)C2C(=O)CCCC2=O)c([N+](=O)[O-])c1,inactive
17,Cc1nc(-c2ccc(-c3ccc(C(=O)N4CCc5cc6c(cc54)C4(CCN(C)CC4)CO6)cc3)c(C)c2)no1,active
18,Cl.NCC(=O)c1ccccc1,inactive
19,CCCCCCCCCC(=O)O[C@@H]1[C@@H](C)[C@]2(O)[C@@H](C=C(CO)C[C@]3(O)C(=O)C(C)=C[C@@H]23)[C@@H]2C(C)(C)[C@@]12OC(=O)CCCCCCCCC,active
20,CNC(=O)[C@@H]1COC[C@@H]2CN(CC(C)C)C[C@@H]21,inactive
21,CC(C)[N+](C)(CCC(C(N)=O)(c1ccccc1)c1ccccc1)C(C)C.[I-],inactive
22,COCCCNC(=O)[C@H]1N[C@H]2C[C@@H]1C[C@@H]2F,inactive
23,COc1ccc(C[C@@H](N)c2ccc(C)cn2)cc1OC,inactive

row,Compound,cytotoxicity call
1,C[C@H](N)Cn1ccc2cc(F)c(Cl)cc21,inactive
2,CC(C)C[C@@H](N)C1(c2ccc(Cl)cc2)CCC1,inactive
3,Cc1cc(O[C@@H]2O[C@H](CO)[C@@H](O)[C@H](O)[C@H]2O)c2c3c(c(=O)oc2c1)CCC3,inactive
4,CC1CC(C)C(=O)C(C(O)CC2CC(=O)NC(=O)C2)C1 (stereo unspecified),active
5,COc1cccc2c1C(=O)c1c(O)c3c(c(O)c1C2=O)C[C@@](O)(C(=O)CO)C[C@@H]3O[C@H]1C[C@H](N2CCO[C@H](OC)C2)[C@H](O)[C@H](C)O1,active
6,N[C@@H](C(=O)O)c1nn[nH]n1,inactive
7,CN(C)C(=O)Oc1cccc([N+](C)(C)C)c1.[Br-],inactive
8,C[C@@H]1O[C@@H](O[C@@H]2C[C@@H](O)[C@]3(CO)[C@H]4[C@H](O)C[C@]5(C)[C@@H](C6=CC(=O)OC6)CC[C@]5(O)[C@@H]4CC[C@]3(O)C2)[C@H](O)[C@H](O)[C@H]1O,active
9,CC1(C)CCNC1=O,inactive
10,NCCc1cccc(O)c1,inactive
11,COC(=O)[C@@]1(Cc2ccccc2N=[N+]=[N-])N=C(c2ccc(OCCCO)cc2)O[C@H]1c1ccccc1N=[N+]=[N-],inactive
12,COc1cc2c(cc1C=O)OCO2,inactive
13,O=C(O)C(Cl)Cl,inactive
14,COc1cc2c(c(OC)c1OC)-c1ccc(O)c(=O)cc1C(NC(C)=O)CC2 (stereo unspecified),inactive
15,CC(=O)O[C@H]1C(=O)[C@]2(C)[C@@H](O)C[C@H]3OC[C@@]3(OC(C)=O)[C@@H]2[C@H](OC(=O)c2ccccc2)[C@]2(O)C[C@H](O)C(C)=C1C2(C)C,active
16,COc1ccc(C2(CN)CCOCC2)cc1,inactive
17,N#C[C@H]1NCc2cnnn2-c2ccccc21,inactive
18,COc1cc2c(cc1OC)C1CC(=O)C(CC(C)C)CN1CC2 (stereo unspecified),active
19,CC(C)C[C@H]1C(=O)N2CCC[C@H]2[C@]2(O)O[C@](NC(=O)[C@@H]3C=C4c5cccc6[nH]c(Br)c(c56)C[C@H]4N(C)C3)(C(C)C)C(=O)N12,inactive
20,O=c1[nH]oc2c1CCNC2,inactive
21,CC(=O)O[C@H]1C[C@@H]2CC[C@@H]3[C@H](CC[C@@]4(C)[C@H]3C[C@H]([N+]3(C)CCCCC3)[C@@H]4OC(C)=O)[C@@]2(C)C[C@@H]1[N+]1(C)CCCCC1,inactive
22,CC(C)(C)NCC(O)c1cc(Cl)c(N)c(Cl)c1.Cl (stereo unspecified),inactive
23,NC(=O)c1ccc(N)nc1,active

row,Compound,cytotoxicity call
1,O=c1ccc(=O)[nH][nH]1,inactive
2,NC1(c2ccccc2F)CCCC1,inactive
3,C[As](C)SC[C@H](NC(=O)CC[C@H](N)C(=O)O)C(=O)NCC(=O)O,inactive
4,O=C([O-])CCCO.[Na+],inactive
5,NC[C@H](CC(=O)O)c1ccc(Cl)cc1,inactive
6,COC(=O)C[C@@H](CN)c1ccc(Cl)cc1,inactive
7,[N-]=[N+]=CC(=O)OCC(N)C(=O)O (stereo unspecified),active
8,CN1[C@@H]2CC[C@H]1CNC(=O)C2,inactive
9,O=C(O)CF.[NaH],inactive
10,COCCCNC(=O)[C@]1(Cc2ccccc2N=[N+]=[N-])N=C(c2ccc(OCCCO)cc2)O[C@@H]1c1ccccc1N=[N+]=[N-],inactive
11,NC[C@@H](CS(=O)(=O)O)c1ccc(Cl)cc1,inactive
12,N#C[C@H](O[C@@H]1O[C@H](CO)[C@@H](O)[C@H](O)[C@H]1O)c1ccc(O)cc1,inactive
13,Cc1ccc(N=CN(C)C=Nc2ccc(C)cc2C)c(C)c1,inactive
14,O[C@H]1[C@H](O)[C@@H](O)CN2CC[C@H](O)[C@H]12,inactive
15,C[C@@]1(C(=O)O)[C@H]2CC[C@@H](O2)[C@@]1(C)C(=O)O,active
16,CCCCC[C@H]1C(=O)O[C@H](C)[C@H](NC(=O)c2cccc(NC=O)c2O)C(=O)O[C@@H](C)[C@@H]1OC(=O)CC(C)C,active
17,O=[N+]([O-])OC1COC2C(O)COC12 (stereo unspecified),inactive
18,Cc1cc2ccccc2n1CCN,inactive
19,COS(C)(=O)=O,inactive
20,C=CCN=C=S,active
21,CN(C)C(=S)SSC(=S)N(C)C,active
22,c1cncc(N2CCNCC2)c1,inactive
